# Where a chain is given by its changes, count along the chain named.
# What was measured:
# Assay in all cases: PBM; 200 nM protein, PBS
# Details in all cases: dsDNA, one strand shown
# SHOX = SHOX (Homo sapiens, UniProt O15266 103-189)
# HOXA4 [1] = target: HOXA4 (Homo sapiens, UniProt Q00056 201-287, W262R)
# HOXA4 [2] = target: HOXA4 (Homo sapiens, UniProt Q00056 201-287, R217L)
# NKX2-6 = target: T1, NKX2-6 (Homo sapiens, UniProt A6NCS4 118-204, R150C)
# T1 sequence: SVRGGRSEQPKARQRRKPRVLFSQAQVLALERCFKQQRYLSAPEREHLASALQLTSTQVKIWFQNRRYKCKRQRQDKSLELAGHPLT
# HOXA4 [3] = target: HOXA4 (Homo sapiens, UniProt Q00056 201-287)
# VENTX = target: T2, VENTX (Homo sapiens, UniProt O95231 78-163)
# T2 sequence: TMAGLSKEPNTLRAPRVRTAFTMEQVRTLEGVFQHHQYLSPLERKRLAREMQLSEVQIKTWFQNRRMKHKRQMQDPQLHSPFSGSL
# PAX4 [4] = target: T3, PAX4 (Homo sapiens, UniProt O43316 9-242, R200K)
# T3 sequence: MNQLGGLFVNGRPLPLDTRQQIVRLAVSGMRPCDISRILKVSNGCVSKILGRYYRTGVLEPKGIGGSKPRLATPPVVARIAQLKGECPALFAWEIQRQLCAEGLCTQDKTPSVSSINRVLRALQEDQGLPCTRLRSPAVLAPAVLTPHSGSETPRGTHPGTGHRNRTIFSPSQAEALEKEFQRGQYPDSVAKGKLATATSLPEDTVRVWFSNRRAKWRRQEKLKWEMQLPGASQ
# PAX4 [5] = target: T4, PAX4 (Homo sapiens, UniProt O43316 9-242)
# T4 sequence: T3 sequence with K192R
# PAX4 [6] = target: T5, PAX4 (Homo sapiens, UniProt O43316 9-242, R200Q)
# T5 sequence: T3 sequence with K192Q
# PAX4 [7] = target: T6, PAX4 (Homo sapiens, UniProt O43316 9-242, R227W)
# T6 sequence: T3 sequence with K192R, R219W
# HOXB9 = HOXB9 (Homo sapiens, UniProt P17482 171-250, T197M)
# HOXC9 [8] = target: HOXC9 (Homo sapiens, UniProt P31274 178-260, K195R)
# HOXC10 = HOXC10 (Homo sapiens, UniProt Q9NYD6 254-340)
# HOXC9 [9] = target: HOXC9 (Homo sapiens, UniProt P31274 178-260)
# HOXC9 [10] = target: HOXC9 (Homo sapiens, UniProt P31274 178-260, R193K)
# HOXC9 [11] = target: HOXC9 (Homo sapiens, UniProt P31274 178-260, R222W)
# SIX6 [12] = target: T7, SIX6 (Homo sapiens, UniProt O95475 114-200, H141N)
# T7 sequence: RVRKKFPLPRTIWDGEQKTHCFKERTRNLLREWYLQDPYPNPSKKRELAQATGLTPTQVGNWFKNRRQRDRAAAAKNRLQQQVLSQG
# SIX6 [13] = target: T8, SIX6 (Homo sapiens, UniProt O95475 114-200, L143I)
# T8 sequence: T7 sequence with N28H, L30I
# SIX6 [14] = target: T9, SIX6 (Homo sapiens, UniProt O95475 114-200, T165A)
# T9 sequence: T7 sequence with N28H, T52A
# SIX6 [15] = target: T10, SIX6 (Homo sapiens, UniProt O95475 114-200)
# T10 sequence: T7 sequence with N28H
# HOXC9 (Homo sapiens, UniProt P31274 178-260, K195R), sequence (P31274 178-260 K195R): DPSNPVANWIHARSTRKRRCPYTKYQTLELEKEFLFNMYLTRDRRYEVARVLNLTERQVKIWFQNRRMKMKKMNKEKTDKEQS
# SHOX, sequence (O15266 103-189): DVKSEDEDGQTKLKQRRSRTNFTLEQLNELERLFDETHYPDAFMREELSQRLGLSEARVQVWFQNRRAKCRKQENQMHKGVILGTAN
# HOXB9, sequence (P17482 171-250 T197M): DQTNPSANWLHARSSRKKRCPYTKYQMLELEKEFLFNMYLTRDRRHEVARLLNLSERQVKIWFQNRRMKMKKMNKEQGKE
# HOXC9 (Homo sapiens, UniProt P31274 178-260, R222W), sequence (P31274 178-260 R222W): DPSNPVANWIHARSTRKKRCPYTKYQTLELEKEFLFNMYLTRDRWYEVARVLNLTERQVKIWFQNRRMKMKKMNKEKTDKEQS
# HOXC9 (Homo sapiens, UniProt P31274 178-260, R193K), sequence (P31274 178-260 R193K): as the sequence (P31274 178-260 R222W) above, with R16K, W45R counted along it
# HOXC9 (Homo sapiens, UniProt P31274 178-260), sequence (P31274 178-260): as the sequence (P31274 178-260 R222W) above, with W45R counted along it
# HOXA4 (Homo sapiens, UniProt Q00056 201-287), sequence (Q00056 201-287): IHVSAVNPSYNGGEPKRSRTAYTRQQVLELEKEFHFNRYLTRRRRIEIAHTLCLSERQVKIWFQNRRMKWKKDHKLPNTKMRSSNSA
# HOXA4 (Homo sapiens, UniProt Q00056 201-287, R217L), sequence (Q00056 201-287 R217L): as the sequence (Q00056 201-287) above, with R17L counted along it
# HOXA4 (Homo sapiens, UniProt Q00056 201-287, W262R), sequence (Q00056 201-287 W262R): as the sequence (Q00056 201-287) above, with W62R counted along it
# HOXC10, sequence (Q9NYD6 254-340): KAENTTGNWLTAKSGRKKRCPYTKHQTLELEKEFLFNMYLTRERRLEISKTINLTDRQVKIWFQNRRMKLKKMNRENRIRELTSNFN
sequence,measurement,setting,value
CCGAGCGG,binding signal,SHOX,"6.99 upbm affinity estimate (log intensity, higher = more binding, comparable within an allelic series)"
same,binding signal,HOXA4 [1],"9.72 upbm affinity estimate (log intensity, higher = more binding, comparable within an allelic series)"
same,binding signal,HOXA4 [2],"9.78 upbm affinity estimate (log intensity, higher = more binding, comparable within an allelic series)"
same,binding signal,NKX2-6,"9.43 upbm affinity estimate (log intensity, higher = more binding, comparable within an allelic series)"
same,binding signal,HOXA4 [3],"9.77 upbm affinity estimate (log intensity, higher = more binding, comparable within an allelic series)"
CAATTAGG,binding signal,SHOX,"12.1 upbm affinity estimate (log intensity, higher = more binding, comparable within an allelic series)"
same,binding signal,VENTX,"12.7 upbm affinity estimate (log intensity, higher = more binding, comparable within an allelic series)"
ACAATTAG,binding signal,SHOX,"11.6 upbm affinity estimate (log intensity, higher = more binding, comparable within an allelic series)"
AATTATAA,binding signal,SHOX,"11.4 upbm affinity estimate (log intensity, higher = more binding, comparable within an allelic series)"
AATTAGAT,binding signal,SHOX,"11.6 upbm affinity estimate (log intensity, higher = more binding, comparable within an allelic series)"
same,binding signal,PAX4 [4],"11.7 upbm affinity estimate (log intensity, higher = more binding, comparable within an allelic series)"
same,binding signal,PAX4 [5],"12.2 upbm affinity estimate (log intensity, higher = more binding, comparable within an allelic series)"
same,binding signal,PAX4 [6],"12 upbm affinity estimate (log intensity, higher = more binding, comparable within an allelic series)"
same,binding signal,PAX4 [7],"10.9 upbm affinity estimate (log intensity, higher = more binding, comparable within an allelic series)"
AATTAGCA,binding signal,SHOX,"11.6 upbm affinity estimate (log intensity, higher = more binding, comparable within an allelic series)"
same,binding signal,PAX4 [4],"11.6 upbm affinity estimate (log intensity, higher = more binding, comparable within an allelic series)"
same,binding signal,PAX4 [5],"12.1 upbm affinity estimate (log intensity, higher = more binding, comparable within an allelic series)"
same,binding signal,PAX4 [6],"11.9 upbm affinity estimate (log intensity, higher = more binding, comparable within an allelic series)"
same,binding signal,PAX4 [7],"10.9 upbm affinity estimate (log intensity, higher = more binding, comparable within an allelic series)"
GACAATTA,binding signal,SHOX,"11.6 upbm affinity estimate (log intensity, higher = more binding, comparable within an allelic series)"
same,binding signal,HOXB9,"9.97 upbm affinity estimate (log intensity, higher = more binding, comparable within an allelic series)"
same,binding signal,NKX2-6,"11 upbm affinity estimate (log intensity, higher = more binding, comparable within an allelic series)"
GCCAGCGA,binding signal,VENTX,"8.16 upbm affinity estimate (log intensity, higher = more binding, comparable within an allelic series)"
CCGAGACC,binding signal,HOXA4 [1],"9.83 upbm affinity estimate (log intensity, higher = more binding, comparable within an allelic series)"
same,binding signal,HOXA4 [2],"9.77 upbm affinity estimate (log intensity, higher = more binding, comparable within an allelic series)"
same,binding signal,HOXA4 [3],"9.83 upbm affinity estimate (log intensity, higher = more binding, comparable within an allelic series)"
CCAGGACC,binding signal,VENTX,"7.74 upbm affinity estimate (log intensity, higher = more binding, comparable within an allelic series)"
CCAGCGCA,binding signal,HOXC9 [8],"9.45 upbm affinity estimate (log intensity, higher = more binding, comparable within an allelic series)"
same,binding signal,HOXC10,"10 upbm affinity estimate (log intensity, higher = more binding, comparable within an allelic series)"
same,binding signal,HOXC9 [9],"9.65 upbm affinity estimate (log intensity, higher = more binding, comparable within an allelic series)"
same,binding signal,HOXC9 [10],"9.5 upbm affinity estimate (log intensity, higher = more binding, comparable within an allelic series)"
same,binding signal,HOXC9 [11],"9.6 upbm affinity estimate (log intensity, higher = more binding, comparable within an allelic series)"
CGACGCGA,binding signal,VENTX,"8.03 upbm affinity estimate (log intensity, higher = more binding, comparable within an allelic series)"
CGCACGCC,binding signal,HOXC10,"10.1 upbm affinity estimate (log intensity, higher = more binding, comparable within an allelic series)"
same,binding signal,SIX6 [12],"8.95 upbm affinity estimate (log intensity, higher = more binding, comparable within an allelic series)"
same,binding signal,SIX6 [13],"8.97 upbm affinity estimate (log intensity, higher = more binding, comparable within an allelic series)"
same,binding signal,SIX6 [14],"8.87 upbm affinity estimate (log intensity, higher = more binding, comparable within an allelic series)"
same,binding signal,SIX6 [15],"8.9 upbm affinity estimate (log intensity, higher = more binding, comparable within an allelic series)"
GCGAGCGC,binding signal,HOXB9,"8.46 upbm affinity estimate (log intensity, higher = more binding, comparable within an allelic series)"
AGAGCGCG,binding signal,PAX4 [4],"9.35 upbm affinity estimate (log intensity, higher = more binding, comparable within an allelic series)"
same,binding signal,PAX4 [5],"9.24 upbm affinity estimate (log intensity, higher = more binding, comparable within an allelic series)"
same,binding signal,PAX4 [6],"9.35 upbm affinity estimate (log intensity, higher = more binding, comparable within an allelic series)"
same,binding signal,PAX4 [7],"9.39 upbm affinity estimate (log intensity, higher = more binding, comparable within an allelic series)"
CCGTAGGC,binding signal,HOXC9 [8],"9.73 upbm affinity estimate (log intensity, higher = more binding, comparable within an allelic series)"
same,binding signal,HOXC9 [9],"9.68 upbm affinity estimate (log intensity, higher = more binding, comparable within an allelic series)"
same,binding signal,HOXC9 [10],"9.78 upbm affinity estimate (log intensity, higher = more binding, comparable within an allelic series)"
same,binding signal,HOXC9 [11],"9.77 upbm affinity estimate (log intensity, higher = more binding, comparable within an allelic series)"
CCCCCAGC,binding signal,VENTX,"8.03 upbm affinity estimate (log intensity, higher = more binding, comparable within an allelic series)"
AATAATTG,binding signal,HOXB9,"9.89 upbm affinity estimate (log intensity, higher = more binding, comparable within an allelic series)"
CAGCCAGG,binding signal,HOXC9 [8],"9.53 upbm affinity estimate (log intensity, higher = more binding, comparable within an allelic series)"
same,binding signal,VENTX,"8.23 upbm affinity estimate (log intensity, higher = more binding, comparable within an allelic series)"
same,binding signal,SIX6 [12],"9.06 upbm affinity estimate (log intensity, higher = more binding, comparable within an allelic series)"
same,binding signal,SIX6 [13],"9.03 upbm affinity estimate (log intensity, higher = more binding, comparable within an allelic series)"
same,binding signal,HOXC9 [9],"9.58 upbm affinity estimate (log intensity, higher = more binding, comparable within an allelic series)"
same,binding signal,SIX6 [14],"9.02 upbm affinity estimate (log intensity, higher = more binding, comparable within an allelic series)"
same,binding signal,HOXC9 [10],"9.41 upbm affinity estimate (log intensity, higher = more binding, comparable within an allelic series)"
same,binding signal,SIX6 [15],"9.07 upbm affinity estimate (log intensity, higher = more binding, comparable within an allelic series)"
same,binding signal,HOXC9 [11],"9.62 upbm affinity estimate (log intensity, higher = more binding, comparable within an allelic series)"
GCCAGACC,binding signal,HOXC9 [8],"9.5 upbm affinity estimate (log intensity, higher = more binding, comparable within an allelic series)"
same,binding signal,PAX4 [4],"9.2 upbm affinity estimate (log intensity, higher = more binding, comparable within an allelic series)"
same,binding signal,SIX6 [12],"9.01 upbm affinity estimate (log intensity, higher = more binding, comparable within an allelic series)"
same,binding signal,PAX4 [5],"9.05 upbm affinity estimate (log intensity, higher = more binding, comparable within an allelic series)"
same,binding signal,SIX6 [13],"8.96 upbm affinity estimate (log intensity, higher = more binding, comparable within an allelic series)"
same,binding signal,HOXC9 [9],"9.48 upbm affinity estimate (log intensity, higher = more binding, comparable within an allelic series)"
same,binding signal,SIX6 [14],"9.03 upbm affinity estimate (log intensity, higher = more binding, comparable within an allelic series)"
same,binding signal,PAX4 [6],"9.35 upbm affinity estimate (log intensity, higher = more binding, comparable within an allelic series)"
same,binding signal,HOXC9 [10],"9.46 upbm affinity estimate (log intensity, higher = more binding, comparable within an allelic series)"
same,binding signal,SIX6 [15],"9.02 upbm affinity estimate (log intensity, higher = more binding, comparable within an allelic series)"
same,binding signal,HOXC9 [11],"9.66 upbm affinity estimate (log intensity, higher = more binding, comparable within an allelic series)"
same,binding signal,PAX4 [7],"9.26 upbm affinity estimate (log intensity, higher = more binding, comparable within an allelic series)"

# From PMC11006913
